# Measured values as given in PubChem BioAssay.
# Results filed as inconclusive are left out. The source made the active and inactive calls.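 The calls were made as follows, unless noted: active = GFP response above 150% of the DMSO control; inconclusive = Fewer than 70 cells counted for a yeast strain; inactive = the rest.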
# Assays:
# [1] = rapamycin-like changes in RPL19A-GFP expression – cell-based, S. cerevisiae, multiplex flow cytometry, primary screen (AID 1862; in the data active = percent of DMSO control GFP below about 86%;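 also: lower values mimic rapamycin by blocking the RPL19A rise seen in DMSO cells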); settings: S. cerevisiae RPL19A-GFP strain, flow cytometry fluorescence, 3 h; at 10 µM; stronger effect = lower value
# [2] = TOR pathway GLN3 branch reporter MEP2-GFP changes – S. cerevisiae, multiplex flow cytometry, primary screen (AID 1867;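 active = GFP response, as percent of the DMSO control, above the screen-wide mean plus 3 SD, about 139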;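 also: median GFP channel fluorescence of barcode-gated MEP2-GFP cells measured by flow cytometry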); settings: S. cerevisiae MEP2-GFP strain, 3 h, at 10 µM, stronger effect = higher value, 100% means same as DMSO wells
# [3] = TOR pathway RTG branch CIT2 reporter changes – S. cerevisiae, GFP fusion, multiplex flow cytometry, primary screen (AID 1870;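 active = percent response above a set limit, the screen-wide mean plus 3 SD, cut at about 130% in these data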;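 also: barcoded CIT2-GFP strain pooled with four other GFP strains with rapamycin as positive control; median GFP fluorescence per well over plate mean of DMSO wells so 100% = DMSO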); settings: S. cerevisiae CIT2-GFP expression, 3 h, at 10 µM, stronger effect = higher value
# [4] = TOR pathway LAP4-GFP level changes – S. cerevisiae, multiplex flow cytometry, primary screen (AID 1873;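 active = GFP signal, as percent of the solvent control, above the screen mean plus 3 SD, about 149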); settings: S. cerevisiae LAP4-GFP expression, 3 h, at 10 µM, stronger effect = higher value
# [5] = yeast AGP1-GFP level changes, GLN3 branch – cell-based, multiplex flow cytometry, S. cerevisiae, primary screen (AID 1887;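 active = GFP signal above the screen-wide mean plus 3 SD, that is over about 124.5% of the solvent control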;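 also: AGP1-GFP fusion strain of S. cerevisiae within a five-strain barcoded multiplex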); settings: 3 h, at 10 µM, stronger effect = higher value
# [6] = hit retest on RPL19A-GFP reporter strain – cell-based, S. cerevisiae, flow cytometry, cherry picks, mother/daughter gates, confirmation (AID 2270;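 active = GFP response below 50% of the DMSO control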); settings: 3 h, at 10 µM, stronger effect = lower value, 100 = same GFP as DMSO wells
# [7] = yeast TOR pathway reporter LAP4-GFP change – cell-based, cherry picks, flow cytometry, mother/daughter gates, confirmation (AID 2271;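 active = GFP response above 150% of the DMSO control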;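 also: ratio of sample to DMSO plate mean so 100% equals DMSO level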); settings: S. cerevisiae LAP4-GFP strain, 3 h, at 10 µM, stronger effect = higher value, 100 means same as DMSO control
# [8] = TOR pathway reporter MEP2-GFP, retest of hits – S. cerevisiae, flow cytometry GFP, cherry picks, confirmation (AID 2272);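 also: ratio of well signal to plate DMSO mean so 100% equals DMSO level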; settings: S. cerevisiae MEP2-GFP strain, 3 h, at 10 µM, stronger effect = higher value
# [9] = TOR pathway CIT2 reporter hit retest – S. cerevisiae, GFP fusion, cherry picks, mother/daughter gates, confirmation (AID 2274;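 active = GFP response above 150% of the DMSO level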); settings: S. cerevisiae CIT2-GFP strain, flow cytometry, 3 h, at 10 µM, stronger effect = higher value
# [10] = reduced mouse 2C T cell binding to pMHC/ICAM-1 vesicles – MLPCN validation set, flow cytometry, LFA-1/ICAM-1 modulator project, pilot screen (AID 2523;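 active = response below a set limit, under 55% cells CD8-positive and vesicle-bound, and CD8 cells' 90th-percentile brightness under 279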;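 as to vesicle binding response: mean PE anti-B7-1 fluorescence of CD8+ cells relative to row control; 100% = QL9-loaded vesicles with DMSO vehicle in the same plate row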); settings: 2C mouse CD8+ T cells, at 7 µM, stronger effect = lower value; double positive events: measured here: CD8+/vesicle+ event percentage
# [11] = measured here: daughter cell gate
# [12] = measured here: mother cell gate
# [13] = measured here: daughter cell gate response
# [14] = measured here: mother cell gate response
SMILES,percent of DMSO control GFP [1],GFP response vs DMSO [2],percent response of DMSO control [3],GFP response vs DMSO [4],"GFP response, % of DMSO [5]",GFP response vs DMSO [6],"GFP response vs DMSO [6, 11] [%]","GFP response vs DMSO [6, 12] [%]",GFP response relative to DMSO [7],"GFP response relative to DMSO [7, 13] [%]","GFP response relative to DMSO [7, 14] [%]",GFP response vs DMSO [8],"GFP response, % of DMSO [9]","GFP response, % of DMSO [9, 11] [%]","GFP response, % of DMSO [9, 12] [%]",double positive events [10] [%],vesicle binding response [10]
CC(C)CC(=O)Nc1ccc2oc(-c3ccncc3)nc2c1,92.2% (inactive),144% (active),103% (inactive),82.5% (inactive),83.8% (inactive),103% (inactive),99.8,104,98.7% (inactive),98.7,101,97.8% (inactive),108% (inactive),99.7,107,71.3,292% (inactive)
Cn1c(=O)c(C(=O)NCCO)c(O)c2ccccc21,103% (inactive),105% (inactive),103% (inactive),104% (inactive),113% (inactive),101% (inactive),102,103,87.6% (inactive),86.4,88.7,96.2% (inactive),96.9% (inactive),108,97.3,60.8,185% (inactive)
